# A selection: hits, their analogues and other compounds. The true share with any hit is near 4.7%.
# TRHR ag: TRH receptor (human) agonism; P34981; TRHR cells, calcium flux fluo-8, FDSS agonist mode; activation, % at 2 µM; hit rate 0.18% among 360,000; note: 0% is about no effect
# Target sequence (P34981 whole entry, looked up): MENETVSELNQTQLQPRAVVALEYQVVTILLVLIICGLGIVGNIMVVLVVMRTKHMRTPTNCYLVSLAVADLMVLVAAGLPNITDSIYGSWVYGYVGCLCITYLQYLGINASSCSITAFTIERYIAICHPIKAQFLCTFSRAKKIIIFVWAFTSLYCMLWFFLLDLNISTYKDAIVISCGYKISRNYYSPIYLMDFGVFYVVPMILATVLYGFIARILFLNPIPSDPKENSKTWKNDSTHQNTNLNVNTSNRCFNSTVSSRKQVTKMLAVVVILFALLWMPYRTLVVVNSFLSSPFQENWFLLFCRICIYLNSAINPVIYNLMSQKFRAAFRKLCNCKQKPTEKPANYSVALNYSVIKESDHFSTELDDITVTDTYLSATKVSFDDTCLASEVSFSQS
#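 Fluo-8-loaded TRHR cells; 10 s baseline, compound added, kinetic Ca2+ fluorescence read 1/s, agonist mode.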
# D1 ag: agonists of human D1 dopamine receptor; activation, % at 2 µM; HEK293 T-REx D1 cells, calcium flux, agonist mode; hit rate 1% among 360,000; note: 0% is about no effect
#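 Agonism was scored from calcium flux recorded over 180 s (1 read/s) after pintool compound addition, following a 10-cycle baseline. Cells were inducible force-coupled HEK293 TREx D1, plated overnight at 30 C and loaded with no-wash calcium dye.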
# D1 PAM: human D1 dopamine receptor positive modulation; P21728; HEK293 TREx D1 cells, calcium flux, dopamine EC20 potentiation; potentiation, % at 10 µM; hit rate 0.036% among 360,000; AID 504651; in the data active = potentiation above about 30%; note: 0% is about no effect
# D1 antag: antagonists of human D1 dopamine receptor. P21728. activity change, negative = inhibition, % at 10 µM. hit rate 3.2% among 360,000. HEK293 TREx D1 cells, calcium flux, dopamine EC80; hits give low values; in the data active = activity change below about -30%; note: % is set by controls: 0 for no effect and ±100 for the full control effect
#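 Cells carrying a force-coupled, tetracycline-inducible human D1 receptor report calcium flux. Each well gets a 10 s baseline, compound with 180 s monitoring, then an EC80 dopamine stimulus with a second 180 s kinetic read.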
# TRHR enhancer: allosterically enhances the human TRH receptor; P34981; TRHR cells, fluo-8 calcium fluorescence, EC20 TRH enhancement; enhancement, % at 2 µM; hit rate 0.66% among 360,000; AID 493056; in the data active = enhancement above about 30%; note: 0% is about no effect
#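 TRHR-expressing cells loaded with fluo-8 calcium dye were read kinetically (ex 480/em 530) during compound addition, then stimulated with an EC20 of TRH (10 nM final). Enhancement of the Gq-mediated intracellular calcium response was scored.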
# The depositor's hits bear a star; . = no result given; ! = a repeat was not active. Cut-off read from the data, not from the text of the source, unless noted: active = activation above about 30%; inactive = the rest.
SMILES,TRHR ag,D1 ag,D1 PAM,D1 antag,TRHR enhancer
O=S(=O)(Cc1ccc(Cl)cc1)N1CCCC1,0,2,2,-74*,-2
Cc1ccc(OCC(=O)Nc2ccc3nc(SCC(=O)Nc4ccc(C)cc4C)sc3c2)cc1,1,5,0,-9,2
Cc1ccc(C)c(NC(=O)CSc2nc3nccnc3c(=O)n2CCc2c[nH]c3ccccc23)c1,0,2,-2,0,16
COc1cccc(C(=O)Nc2nc(-c3nnn(-c4ccccc4C(F)(F)F)c3C)ns2)c1,1,4,-1,-15,-2
CC(C)(C)NC(=O)CSc1nnnn1C(C)(C)C,0,4,-10,-38*,-3
CC(NC(=O)[C@H](C)NC(=O)N1CCn2c1nc1ccccc12)c1ccccc1 (some centres not stated),-1,2,2,2,8
Cc1nn(C(=O)c2c(F)cccc2F)c(C)c1S(=O)(=O)N1CCCCCC1,0,4,-4,-63*,1
CC(NC(=O)c1cc2cc(F)ccc2[nH]1)c1ccccc1 (configuration not stated),1,17,-16,-55*,25
CCCCOc1ccc(C(=O)NCc2nnnn2-c2ccc(C)c(C)c2)cc1,0,3,0,-20,5
O=C(CNC(=O)Cn1ccc2ccccc2c1=O)NCCCN1CCN(c2cccc(Cl)c2)CC1,0,-1,-11,-37*,7
CC(C)C(=O)OC/C(O)=C(\C#N)c1nc2ccccc2[nH]1,2,2,-6,-25,-5
Cc1cccc(NC(=O)CC2SC(=NC3CCCCC3)NC2=O)c1 (configuration not stated),0,2,-1,-33*,3
CCc1nn(CC(=O)NCCCN2CCN(C)CC2)c(=O)c2cc3occc3n12,1,2,0,-37*!,4
Cn1c(=O)c(Nc2ccc(Cl)cc2)c2c3c(cccc31)C(=O)c1ccccc1-2,17,78*,7,4,0
COc1ccc(CN(C(=O)c2snc(C(N)=O)c2N)C(C(=O)NC2CCCC2)c2ccc(OC)c(OC)c2)cc1 (configuration not stated),0,3,3,-5,15
CCc1ccc(NCc2cc3cc4c(cc3n(CC(=O)Nc3ccccc3OC)c2=O)OCCO4)cc1,1,1,1,-9,-1
O=S(=O)(Nc1ccc(Cc2ccncc2)cc1)c1ccc(Br)cc1,2,11,-7,-73*,4
CN1CCN(CC#CC(C)(O)C2CC3C=CC2C3)CC1 (configuration not stated),0,4,-1,-74*,4
COc1ccc(C)cc1NC(=O)C(Sc1nnnn1C)c1ccccc1 (configuration not stated),0,0,0,5,-7
COc1ccc(OC)c(C2CC(=O)N(c3cccc(C)c3)C3=C2C(=O)OC3)c1 (configuration not stated),1,-1,-4,-10,36*
NS(=O)(=O)c1ccc(CCNC(=O)c2ccc3ccccc3n2)cc1,0,2,-10,-31*,-5
Cc1nn2c(C)c(C(=O)NCC(C)c3ccccc3)cnc2c1-c1ccccc1 (configuration not stated),0,1,1,3,35*
CC(c1ccccc1C(O)(c1ccccc1)c1ccccc1)N(C)C (configuration not stated),11,100*,-3,-39*,-4
Cc1cccc(NC(=O)c2sc3nc4c(cc3c2N)CN(Cc2ccccc2)CC4)c1,0,3,-2,0,2
O=C(NC(=S)N1CCCCCC1)c1ccccc1,0,-1,-4,0,-7
SMILES,TRHR ag,D1 ag,D1 PAM,D1 antag,TRHR enhancer
O=[N+]([O-])c1ccc(/C=N/NC(=S)Nc2ccccc2)o1,-1,9,-4,-3,-4
O=C(Nc1cccc(Cl)c1)N(CCN1CCOCC1)Cc1cccc(Cl)c1,0,48*,-13,-38*,-1
Cn1c(-c2nonc2N)nc2ccccc21,0,3,1,7,-6
NC1=NC2(CCN(Cc3ccccc3)CC2)n2c(nc3ccccc32)N1,1,1,-10,-43*,3
CN(C)c1ccc(CNS(=O)(=O)c2ccc3[nH]c4c(c3c2)CCCCC4)cc1,-1,4,-1,-3,-3
O=c1c(/C=C(\O)c2ccc(F)cc2)nc2ccccc2n1-c1ccccc1,76*,159*,8,5,-8
O=C(CCN1CCN(Cc2ccccc2)CC1)NNC(=O)Nc1cccc([N+](=O)[O-])c1,1,3,6,19,1
COC(=O)c1cc(NC(=O)c2ccccc2F)cc(C(=O)OC)c1,-1,6,3,-32*,5

# High-throughput results from PubChem.
